# Bioassay records deposited in PubChem BioAssay by several laboratories.
# The list is not random: actives were taken first. Their share in the collection is about 3.3%.
# PRMT1 inh: PRMT1 methyltransferase inhibitors, primary screen, biochemical, fluorescence polarization | Protein arginine N-methyltransferase 1 (Homo sapiens), Q99873 | recombinant PRMT1, activity-based probe fluorescence polarization | inhibition, % at 2.79 µM | hit rate 1.3% among 370,000;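 active = inhibition above about 21% made by adding two undisclosed values, limit read from the data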
# PfM18AAP inh-1: PfM18AAP inhibitors, malaria aminopeptidase, primary screen, biochemical, QFRET, recombinant enzyme; hit rate 1.2% among 290,000; AID 1822, 2009; inhibition, % at 7.35 µM; H-Glu-NHMec fluorogenic cleavage;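 active = inhibition above the campaign mean inhibition over all tested compounds plus 3 SD, cut at about 28% in these data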;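 also: 0% = plate median of test compound wells and 100% = 2 mM ZnCl2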
# UHRF1 binding: UHRF1 methylated DNA binding inhibitors, primary screen, counter-screen for MBD2 inhibitor project, biochemical, TR-FRET, human UHRF1, single concentration; UHRF1 binding to methylated oligo; inhibition, % at 4.4 µM; hit rate 0.75% among 370,000; in the data active = inhibition above about 21%;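 also: UHRF1 SRA domain binding a hemimethylated CpG hairpin DNA probe; 0% = median of test compound wells and 100% = reference inhibitor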
# MBD2 inh: inhibitors of MBD2 binding to methylated DNA, primary screen, biochemical, TR-FRET, DNA-binding domain, human; Methyl-CpG-binding domain protein 2 (Homo sapiens), Q9UBB5; MBD2 binding to methylated oligonucleotide; inhibition, % at 4.4 µM; hit rate 0.31% among 370,000; in the data active = inhibition above about 13%
# PfGluPho inh: PfG6PD enzyme inhibitors, primary screen, biochemical, fluorescence intensity, uHTS; glucose-6-phosphate dehydrogenase-6-phosphogluconolactonase (Plasmodium falciparum 3D7); PfGluPho enzyme, NADPH resazurin-diaphorase fluorescence; inhibition, % at 20 µM; hit rate 0.78% among 350,000;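 active = inhibition reaching at least a set limit at 20 µM in the primary screen, cut at about 59% in these data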;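 also: 0% = DMSO wells with substrate and 100% = DMSO wells lacking glucose-6-phosphate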
# PfM18AAP inh-2: PfM18AAP inhibitors, malaria aminopeptidase, confirmation, biochemical, QFRET, recombinant enzyme, triplicate; shares compounds with PfM18AAP inh-1; hit rate 28% among 2,400; H-Glu-NHMec fluorogenic cleavage; inhibition, % at 7.35 µM;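 active = mean inhibition over replicate wells above the hit cutoff set for the earlier primary screen, cut at about 29% in these data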;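 also: 0% = median of test compound wells and 100% = 2 mM ZnCl2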
# CTSL1 confirm: cathepsin L1 inhibitors, retest, confirmation, counter-screen for PFM18AAP inhibitor project, biochemical, QFRET, triplicate; purified cathepsin L1, Z-Leu-Arg-MCA fluorescence; 2,400 tested, under 10 active; shares compounds with PfM18AAP inh-1; inhibition, % at 5.96 µM;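 active = average inhibition across replicates above the hit cutoff set in the earlier primary screen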;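 also: 0% = median of test compound wells and 100% = Z-Phe-Ala-diazomethylketone 1 µM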
# Target sequence (P07711 whole entry, looked up): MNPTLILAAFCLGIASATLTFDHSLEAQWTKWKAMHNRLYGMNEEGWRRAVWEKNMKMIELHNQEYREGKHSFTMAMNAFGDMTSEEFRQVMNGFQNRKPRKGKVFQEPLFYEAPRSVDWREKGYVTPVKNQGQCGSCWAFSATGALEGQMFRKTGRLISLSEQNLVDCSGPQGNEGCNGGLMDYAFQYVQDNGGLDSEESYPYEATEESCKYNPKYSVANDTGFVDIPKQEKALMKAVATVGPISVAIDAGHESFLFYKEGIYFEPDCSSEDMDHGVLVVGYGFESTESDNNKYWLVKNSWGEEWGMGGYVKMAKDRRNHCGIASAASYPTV
# Active calls of the source: *; / = not tested or not shown.
SMILES,PRMT1 inh,PfM18AAP inh-1,UHRF1 binding,MBD2 inh,PfGluPho inh,PfM18AAP inh-2,CTSL1 confirm
Cc1ccc(NC(=S)C2=C(O)c3sccc3N(C)S2(=O)=O)cc1,5,49*,-4,-3,-24,-32,5
CC1(C)Cc2c(sc(NC(=O)C(=O)NCCCN3CCOCC3)c2C#N)CO1,-5,49*,-3,-6,23,-4,4
CN(C)c1cccc2c(S(=O)(=O)NCC3CCN(C(=O)C(=O)c4cc5ccccc5o4)CC3)cccc12,-4,/,-2,-4,/,/,/
CCCCCCC12C(=Cc3cc4c(cc31)OCCO4)c1cc(OC)c(OC)cc1C(CC(=O)O)N2C(=O)OC (stereo not drawn),3,/,-2,-3,/,/,/
Cc1cnc(C(=O)OCC(=O)N2CCC(C)CC2)cn1,-1,/,-4,0,8,/,/
S=c1[nH]ncn1/N=C/c1ccc(Br)cc1,-1,17,-1,0,21,/,/
Fc1ccccc1CSc1ncn[nH]1,1,12,3,-1,-2,/,/
O=C1Nc2ccccc2/C1=C/c1ccc([N+](=O)[O-])cc1,4,35*,-1,3,1,-2,-2
CCc1c(-c2cccc(OC)c2)ncn1CCc1ccccc1OC,5,/,1,2,/,/,/
CCCCOC(=O)c1sc2nc(N3CCOCC3)c3c(c2c1N)CC(C)(C)OC3,1,-4,1,3,-9,/,/
O=C(c1ccc(-c2cccc(Cl)c2Cl)o1)N1CCOCC1,2,5,2,-3,-1,/,/
Cc1cccc(NC(=O)NNC(=O)c2cc3occc3[nH]2)c1C,5,46*,-4,1,17,23,-6
COc1ccc(NC(=O)c2sc3nc(N4CCOCC4)c4c(c3c2N)CC(C)(C)OC4)cc1,10,36*,-5,1,31,-56,-8
CCOCCCn1c(=O)c2ccccc2n2c(=S)[nH]nc12,1,46*,3,1,25,22,-3
CC1=C([N+](=O)[O-])C(c2ccc(O)c(O)c2)NC(=O)N1 (stereo not drawn),6,84*,1,1,8,81*,-4
CCN1CCC2(CC1)C(C#N)=C(N)Oc1c2sc2nc(C)cc(C)c12,10,33*,-2,0,9,-46,-1
Cc1cc(N/N=C/c2ccc(O)cc2O)nc(-n2nc(C)cc2C)n1,1,51*,-10,-9,26,33*,1
O=C(CC1CCCC1)N1CC[C@H]2[C@H](CCCN2Cc2cc(F)cc(F)c2)C1,-2,/,1,-1,/,/,/
COc1ccc(Cl)cc1NC(=O)NC(C)C,-3,-2,2,-1,24,/,/
Cc1ccccc1NC(=O)OCCN1CCCC12CCC(c1ccccc1)CC2 (stereo not drawn),-5,/,-4,-5,/,/,/
CC1(C)Cc2c(sc3ncn4c(=S)[nH]nc4c23)CO1,7,43*,-2,3,49,30*,-1
O=C(CSc1ncn[nH]1)CSc1ncn[nH]1,8,48*,0,2,6,19,-8
CC(=O)NN1C(=O)c2ccccc2NC1c1ccccc1O (stereo not drawn),1,42*,-1,2,-8,12,-2
O=C(NNc1ccccc1[N+](=O)[O-])Nc1cccc(Cl)c1,6,33*,2,-1,36,31*,0
CC(/C=C\c1ccccc1)=C/C(=O)O,1,3,0,2,-7,/,/
SMILES,PRMT1 inh,PfM18AAP inh-1,UHRF1 binding,MBD2 inh,PfGluPho inh,PfM18AAP inh-2,CTSL1 confirm
COC(=O)/C=C/c1ccccc1CN1[C@@H](CC(=O)OC)c2ccccc2S1(=O)=O,0,/,-1,3,-3,/,/
Cc1ccc(/C=N/Nc2cn[nH]c(=O)n2)o1,-3,48*,-1,-4,10,5,3
O=C(Cc1cccs1)N(CC1CCCO1)C1(C(=O)NC2CCCC2)CCCCC1 (stereo not drawn),-1,-17,-2,-5,3,/,/
O=C1CC(c2ccco2)Sc2ccccc2N1 (stereo not drawn),5,0,-2,-6,13,/,/
Fc1ccccc1-n1c(-c2ccc3ccccc3n2)n[nH]c1=S,6,8,-2,2,41,/,/
CCCOc1ccc(/C=C/C(=O)Nc2ccc([N+](=O)[O-])cc2)cc1,-1,-3,0,2,24,/,/
C[C@H]1[C@H](N(Cc2cccs2)Cc2cccs2)CC[C@@]23CCCN2C(=O)CCC[C@@H]13,-3,/,-2,-4,/,/,/
CC12CC(NC(=O)N1c1cccc(C(=O)Nc3ncn[nH]3)c1)c1ccccc1O2 (stereo not drawn),-2,43*,1,-3,0,50*,-7
CC(CC(=O)N(C)CC(=O)Nc1ccc(N2CCOCC2)cc1)c1ccccc1 (stereo not drawn),5,/,2,0,8,/,/
Cc1ccc(S(=O)(=O)NNc2c3ccccc3nc3ccc(Cl)cc23)cc1,15,/,0,-1,31,/,/
C[C@@H]1CN([C@H](C)CO)C(=O)c2cc(NC(=O)Nc3ccc(F)cc3)ccc2O[C@@H](C)CCCCO[C@@H]1CN(C)C(=O)CCCN(C)C,-4,/,0,1,/,/,/
O=C1NC(=O)C2(N1)c1ccccc1-c1ccccc12,1,/,2,2,12,/,/
Cc1cc(C)nc(SCC(=O)Nn2cnnc2)n1,1,53*,-5,-10,-8,41*,-5
COC(=O)CCC(=O)Nc1sc(C)c(C)c1C(N)=O,6,43*,-1,2,52,18,3
Fc1ccc(-n2c(=S)[nH]c3cccnc32)cc1,10,37*,-1,1,44,4,2
CCC[C@H]1[C@@H](NC(=O)c2cccc(Cl)c2)CC[C@@]23CCCN2C(=O)CCC[C@@H]13,0,/,-1,-1,/,/,/
CCOC(=O)[C@]12CCCC3=C1N(CCC3)C(=O)[C@@H](CC(=O)NCc1ccccc1)C2,-3,/,-1,-3,/,/,/
CCCOc1ccc(/C=c2\sc3ncnn3c2=O)cc1,-2,73*,2,-2,-5,39*,3
O=[N+]([O-])c1ccc(Sc2ccccc2)nc1,0,-8,0,-2,26,/,/
